This note sets out measurements from PubChem BioAssay (NCI).

Among the test systems are NCI-H23 lung; NCI-H226 lung; NCI-H322M lung; HOP-62 NSCLC; NCI-H460 lung; HOP-92 NSCLC; NCI-H522 lung; A549/ATCC NSCLC; 786-0 renal; COLO 205 colon; DU-145 prostate; K-562 leukemia; MALME-3M melanoma; MDA-MB-231 breast; RXF 393 renal; SF-268 CNS; SF-295 CNS; SF-539 CNS; UACC-257 melanoma; M14 melanoma.
Common to all, as to test: NCI-60 one-dose screen, 48 h (100 = growth as untreated, 0 = no growth, -100 = all killed)
Holding throughout (details): 10 µM unless noted

The panel holds about 83,000 compounds, 20% with a hit somewhere; the sample as a whole holds those more often.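 Compound tested at a single concentration for 48 hours in 96-well plates; a percent growth value below 10 was scored as active.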 Unmarked numbers belong to inactive results. Calls of active or inactive are those of the source.

For the compound `Nc1ccc2c(c1)Cc1cc(N)ccc1-2`, the growth is 92.3% in the assay on NCI-H23 lung; 91.4% in the assay on NCI-H226 lung; 90% with NCI-H322M lung; 87.1% with HOP-62 NSCLC; 93.1% in the assay on NCI-H460 lung; 76.5% in the assay with HOP-92 NSCLC. The growth was 92.8% in the assay on NCI-H522 lung; 84.3% in the assay on A549/ATCC NSCLC; 105% in the assay on 786-0 renal; 90% with COLO 205 colon; 107% in the assay with DU-145 prostate; 112% in the assay with K-562 leukemia. In addition, the growth is 85.7% in the assay on MALME-3M melanoma; 75.6% in the assay on MDA-MB-231 breast; 87.9% in the assay with RXF 393 renal; 95.4% in the assay with SF-268 CNS; 100% in the assay on SF-295 CNS; 96.8% in the assay on SF-539 CNS. The growth in the assay with UACC-257 melanoma was 91.3%; in the assay on M14 melanoma it was 92.7%.
As for `CO[C@@H]([CH2][Hg][O]C(=O)c1ccccc1)[C@@H]([CH2][Hg][O]C(=O)c1ccccc1)OC`, the growth is 102% with NCI-H23 lung; 93.2% in the assay with NCI-H226 lung; 105% with NCI-H322M lung; 81.8% with HOP-62 NSCLC; 103% in the assay on NCI-H460 lung; 114% in the assay on HOP-92 NSCLC. In addition, the growth was -53.9% (active) with NCI-H522 lung; 95.6% with A549/ATCC NSCLC; 101% with 786-0 renal; 84.8% with COLO 205 colon; 91.4% with DU-145 prostate; 30.1% with K-562 leukemia. Besides, the growth in the assay on MALME-3M melanoma was 35.6%; in the assay with MDA-MB-231 breast, 88.9%; in the assay on RXF 393 renal, 114%; in the assay on SF-268 CNS it was 102%; in the assay with SF-295 CNS it was 106%; with SF-539 CNS, 102%. Besides, the growth in the assay on UACC-257 melanoma is 90.7%; with M14 melanoma it was 79.5%.
Take `Oc1ccccc1C=NCCN=Cc1ccccc1O`: the growth in the assay with NCI-H23 lung was 99.8%; in the assay on NCI-H226 lung, 99.5%; with NCI-H322M lung, 97.5%; in the assay on HOP-62 NSCLC, 96.9%; in the assay on NCI-H460 lung, 107%; with HOP-92 NSCLC, 99.6%. Besides, the growth was 92.3% with NCI-H522 lung; 98.7% with A549/ATCC NSCLC; 106% in the assay on 786-0 renal; 118% with COLO 205 colon; 108% in the assay with DU-145 prostate; 112% in the assay on K-562 leukemia. Also, the growth was 113% with MALME-3M melanoma; 101% with MDA-MB-231 breast; 109% with RXF 393 renal; 97% in the assay with SF-268 CNS; 101% in the assay with SF-295 CNS; 106% in the assay with SF-539 CNS. Further, the growth was 96.4% with UACC-257 melanoma and 102% in the assay on M14 melanoma.
For `CC[C@H](C)[C@H](NC(=O)[C@H]1CCCCN1C)C(=O)N(C)[C@H](C(=O)NC12CC(C(=O)N[C@@H](Cc3ccccc3)C[C@H](C)C(=O)OC)(C1)C2)C(C)C`, the growth was 97.7% in the assay on NCI-H23 lung; 98.8% in the assay with NCI-H226 lung; 91.9% with NCI-H322M lung; 92.8% in the assay with HOP-62 NSCLC; 101% in the assay with NCI-H460 lung; 98.4% with HOP-92 NSCLC. The growth is 74.2% with NCI-H522 lung; 92% in the assay on A549/ATCC NSCLC; 103% with 786-0 renal; 110% with COLO 205 colon; 105% in the assay on DU-145 prostate; 98.2% in the assay on K-562 leukemia. The growth in the assay with MALME-3M melanoma was 106%; in the assay with MDA-MB-231 breast, 110%; in the assay on RXF 393 renal, 108%; in the assay with SF-268 CNS, 90.2%; in the assay on SF-295 CNS, 102%; in the assay with SF-539 CNS it was 100%. Further, the growth in the assay with UACC-257 melanoma was 102%; with M14 melanoma it was 101%.
In the case of `N#CCN(CC#N)[N+](=O)[O-]`, the growth with NCI-H23 lung was 109%; in the assay with NCI-H226 lung, 97.9%; in the assay on NCI-H322M lung, 110%; with HOP-62 NSCLC, 102%; with NCI-H460 lung, 104%; in the assay on HOP-92 NSCLC it was 84.9%. Further, the growth was 94.4% in the assay with NCI-H522 lung; 106% in the assay on A549/ATCC NSCLC; 103% with 786-0 renal; 110% in the assay with COLO 205 colon; 107% in the assay with DU-145 prostate; 105% in the assay on K-562 leukemia. Moreover, the growth was 111% in the assay on MALME-3M melanoma; 103% with MDA-MB-231 breast; 106% in the assay on RXF 393 renal; 102% in the assay with SF-268 CNS; 110% in the assay with SF-295 CNS; 102% with SF-539 CNS. Further, the values for the growth with UACC-257 melanoma and in the assay on M14 melanoma were 113% and 97%, respectively.
As for `CC(=O)Cc1ccc2c(c1)OCO2`, the growth was 93.9% with NCI-H23 lung; 104% with NCI-H226 lung; 113% in the assay on NCI-H322M lung; 102% with HOP-62 NSCLC; 109% in the assay with NCI-H460 lung; 110% in the assay with HOP-92 NSCLC. The growth with NCI-H522 lung was 96.1%; with A549/ATCC NSCLC, 96%; in the assay on 786-0 renal, 109%; in the assay on COLO 205 colon it was 117%; with DU-145 prostate, 111%; in the assay with K-562 leukemia it was 116%. Besides, the growth in the assay on MALME-3M melanoma was 116%; with MDA-MB-231 breast, 89.1%; with RXF 393 renal, 115%; with SF-268 CNS, 98.3%; with SF-295 CNS, 109%; in the assay on SF-539 CNS it was 95.4%. The growth is 104% with UACC-257 melanoma and 105% in the assay on M14 melanoma.
`C[C@]12CCc3nc(-c4ccc(O)c(O)c4)sc3C1=CC[C@@H]1[C@@H]2CC[C@]2(C)C(=O)CC[C@@H]12`: the growth was 69% in the assay with NCI-H23 lung; 65% with NCI-H226 lung; 80% in the assay on NCI-H322M lung; 80.8% in the assay with HOP-62 NSCLC; 93.8% in the assay on NCI-H460 lung; 56.3% with HOP-92 NSCLC. Besides, the growth with NCI-H522 lung was 8.61% (active); with A549/ATCC NSCLC it was 61.2%; in the assay on 786-0 renal, 75.3%; with COLO 205 colon, 55.4%; in the assay on DU-145 prostate it was 75.3%; with K-562 leukemia, 56%. For the same compound, the growth was 62.9% in the assay on MALME-3M melanoma; 56% in the assay with MDA-MB-231 breast; 91.2% in the assay with RXF 393 renal; 81.5% with SF-268 CNS; 104% with SF-295 CNS; 56.4% in the assay with SF-539 CNS. Moreover, the growth in the assay with UACC-257 melanoma was 91.4%; in the assay with M14 melanoma, 63.1%.
